In the supplement of paper PMC10981050:
Where “and” joins values, the source holds several entries; their conditions need not be identical. Equal entries are not always repeated. Structures can show the parent of a compound that is named as a salt.

What was measured:
Assay in all cases: cell viability relative to vehicle control; higher = less cytotoxic
Details in all cases: 10 µM
[1] = test system: K562
How it was run: (§1)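 Four leukaemia lines, as CRISPR-edited mutant clones and isogenic wild-type clones, were tested against Selleck bioactive, kinase and epigenetic probe libraries after removal of identity-inconsistent compounds. Cells were exposed to a single 10 µM dose for 48 h, and CellTiter-Glo luminescence was then read. Viability was calculated relative to the on-plate vehicle control.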

[2] = test system: MARIMO
How it was run: as §1

[3] = test system: MOLM14
How it was run: as §1

[4] = test system: OCI-AML2
How it was run: as §1

Row | Compound | cell viability ([1]; SRSF2 genotype: SRSF2 P95H/wt) | cell viability ([1]; SRSF2 genotype: SRSF2 wt/wt) | cell viability ([2]; SRSF2 genotype: SRSF2 P95H/wt) | cell viability ([2]; SRSF2 genotype: SRSF2 wt/wt) | cell viability ([3]; SRSF2 genotype: SRSF2 P95H/wt) | cell viability ([3]; SRSF2 genotype: SRSF2 wt/wt) | cell viability ([4]; SRSF2 genotype: P95H/wt) | cell viability ([4]; SRSF2 genotype: wt/wt)
1 | CC(C)=CCC[C@](C)(O[C@@H]1O[C@H](CO)[C@@H](O)[C@H](O)[C@H]1O)[C@H]1CC[C@]2(C)[C@@H]1[C@H](O)C[C@@H]1[C@@]3(C)CC[C@H](O)C(C)(C)[C@@H]3[C@@H](O[C@@H]3O[C@H](CO)[C@@H](O)[C@H](O)[C@H]3O[C@@H]3O[C@@H](C)[C@H](O)[C@@H](O)[C@H]3O)C[C@]12C [Ginsenoside Re] | 103% and 101% | 101% | 99.2% | 105% | 101% | 106% | 97.4% | 107%
2 | S=C=Nc1cccc(NC(=S)NCCCCNC(=S)Nc2cccc(N=C=S)c2)c1 | 98.3% and 104% | 98.8% | 106% | 105% | 102% | 106% | 109% | 106%
3 | COc1ccc(C(=O)C(=O)c2ccc(OC)cc2)cc1 | 104% and 97.9% | 104% | 95.5% | 105% | 100% | 106% | 94.5% | 90.8%
4 | CCCCN1CCCCC1C(=O)Nc1c(C)cccc1C (centres undefined) [Bupivacaine hydrochloride (Marcain)] | 92% and 102% | 98.8% | 97.7% | 103% | 98.5% | 102% | 100% | 104%
5 | CN1CCN(Cc2ccc(NC(=O)Cc3ccc(Oc4cc(NC(=O)C5CC5)ncn4)cc3)cc2C(F)(F)F)CC1 | 30.9% and 36.5% | 23.8% | 4.48% | 2.16% | 1.39% | 0.45% | 1% | 5.81%
6 | Cc1c(C(=O)Nc2ccc(N3C[C@@H](C)O[C@@H](C)C3)nc2)cccc1-c1ccc(OC(F)(F)F)cc1 [LDE225 (NVP-LDE225, Erismodegib)] | 82.9% and 91.2% | 91.9% | 86.2% | 102% | 87.7% | 95.9% | 77.6% | 85%
7 | C[S+](CC[C@H](N)C(=O)[O-])C[C@H]1O[C@@H](n2cnc3c(N)ncnc32)[C@H](O)[C@@H]1O (some centres undefined) [Ademetionine] | 108% and 105% | 119% | 104% | 108% | 109% | 111% | 129% | 133%
8 | CC(=O)OC1CC2CCC1(C)C2(C)C (centres undefined) [Bornyl acetate] | 109% and 107% | 114% | 107% | 107% | 98.8% | 104% | 110% | 107%
9 | O=c1cc(-c2ccccc2)oc2cc(O[C@@H]3O[C@H](CO[C@@H]4O[C@H](CO)[C@@H](O)[C@H](O)[C@H]4O)[C@@H](O)[C@H](O)[C@H]3O)c(O)c(O)c12 [Oroxin B] | 101% and 105% | 98.7% | 102% | 104% | 112% | 107% | 95.6% | 98.6%
10 | O=C(CCCCCCC(=O)Nc1ccccc1)NO [Vorinostat (SAHA, MK0683)] | 1.62% and 17.9% | 10.1% | 4.92% | 8.5% | 0.83% | 0.28% | 1.15% | 4.64%
11 | CCOc1cc(C=O)ccc1OC(C)=O [Ethyl vanillin acetate] | 103% and 99.2% | 102% | 105% | 108% | 96.4% | 98.5% | 98% | 108%
12 | Cc1ccc(Cl)c(Nc2ccccc2C(=O)O)c1Cl [Meclofenamate sodium] | 97.7% and 99.9% | 96.9% | 97.2% | 96.4% | 96.8% | 98.5% | 105% | 99.4%
13 | C[C@H](CCC(=O)O)[C@H]1CC[C@H]2[C@@H]3[C@H](O)C[C@@H]4C[C@H](O)CC[C@]4(C)[C@H]3CC[C@]12C [Chenodeoxycholic acid] | 97.4% and 101% | 99.7% | 104% | 108% | 100% | 101% | 98.4% | 106%
14 | OCC(O)C(O)C(O)C(O)CO (centres undefined) [Dulcitol] | 102% and 104% | 99.7% | 105% | 107% | 99.9% | 106% | 105% | 103%
15 | CNCc1ccc(C)c(NC(=O)c2ccc(Nc3nc(-c4ccccc4)c4ccccc4n3)cc2)c1 | 0.99% and 1.39% | 1.34% | 0.68% | 0.61% | 0.42% | 0.52% | 0.4% | 0.57%
16 | Cn1cc(-c2cnn3c(N)c(Br)c([C@@H]4CCCNC4)nc23)cn1 | 42.2% and 58.8% | 25.3% | 50.4% | 61.6% | 12.8% | 7.07% | 9.84% | 11.1%
17 | CC1=CC(=O)CC(C)(C)C1(O)/C=C/C(C)=C\C(=O)O (centres undefined) [Abscisic Acid (Dormin)] | 102% and 99.2% | 98.1% | 101% | 110% | 104% | 101% | 105% | 102%
18 | CC(C)(CO)C(O)C(=O)NCCC(=O)O [Calcium D-Panthotenate] | 95.3% and 94.5% | 95.3% | 95.1% | 105% | 96.8% | 97.2% | 95.4% | 94%
19 | Clc1ccc2nsnc2c1NC1=NCCN1 [Tizanidine HCl] | 104% and 101% | 104% | 94.3% | 107% | 103% | 99.6% | 101% | 106%

Row | Compound | cell viability ([1]; SRSF2 genotype: SRSF2 P95H/wt) | cell viability ([1]; SRSF2 genotype: SRSF2 wt/wt) | cell viability ([2]; SRSF2 genotype: SRSF2 P95H/wt) | cell viability ([2]; SRSF2 genotype: SRSF2 wt/wt) | cell viability ([3]; SRSF2 genotype: SRSF2 P95H/wt) | cell viability ([3]; SRSF2 genotype: SRSF2 wt/wt) | cell viability ([4]; SRSF2 genotype: P95H/wt) | cell viability ([4]; SRSF2 genotype: wt/wt)
20 | C=C(C)C1CCC2(C)CCC(=O)C(C)=C2C1 (centres undefined) | 111% and 105% | 112% | 106% | 100% | 112% | 110% | 102% | 101%
21 | O=C(Nc1ccncc1)c1cc([N+](=O)[O-])ccc1Cl | 102% and 101% | 91.5% | 106% | 102% | 70.5% | 106% | 83.2% | 73.9%
22 | CC(C)(C)C(=O)Nc1ccc2c(c1)C(=O)C(=O)c1ccccc1-2 [SF1670 (PTEN inhibitor)] | 84.3% and 70.9% | 56.8% | 2.56% | 70.5% | 88.4% | 39.2% | 65.8% | 76.2%
23 | C=C1C[C@@]23CC[C@H]4[C@@](C)(CCC[C@@]4(C)C(=O)O)[C@@H]2CC[C@]1(O[C@@H]1O[C@@H](CO)[C@@H](O)[C@H](O)[C@@H]1O[C@@H]1O[C@@H](CO)[C@@H](O)[C@H](O)[C@@H]1O)C3 [Steviolbioside] | 111% and 108% | 107% | 114% | 99.5% | 118% | 110% | 104% | 103%
24 | CCCN(CCc1cccs1)[C@H]1CCc2c(O)cccc2C1 [Rotigotine] | 99.3% and 105% | 104% | 89.7% | 105% | 93.8% | 101% | 107% | 92.3%
25 | Cc1cc(C(N)=O)ccc1-n1c(CCC(=O)O)ccc1-c1ccc(-n2ccnc2)cc1 | 101% and 109% | 108% | 105% | 98% | 105% | 108% | 109% | 124%
26 | CC(NC(=O)C(Cc1ccccc1)NC(=O)OCc1ccccc1)C(=O)CF (centres undefined) | 102% and 101% | 96% | 92.9% | 111% | 94.3% | 101% | 98.8% | 94.9%
27 | CCCCNc1ncc2c(-c3ccc(CN4CCN(C)CC4)cc3)cn([C@H]3CC[C@H](O)CC3)c2n1 | 5.45% and 6.26% | 6.13% | 8.07% | 5.67% | 0.26% | 0.23% | 1.56% | 5.54%
28 | CN(C)CCc1c[nH]c2ccc(Cn3cncn3)cc12 [Rizatriptan Benzoate (Maxalt)] | 86.7% and 84.6% | 84.2% | 76.2% | 82.7% | 86.7% | 85.6% | 92.7% | 83.5%
29 | C#Cc1cccc(Nc2ncnc3cc(OCCOC)c(OCCOC)cc23)c1 [Erlotinib(OSI-744)] | 83.5% and 94.5% | 84.8% | 75.9% | 84.8% | 79% | 84.6% | 77.9% | 84.4%
30 | COc1nc(C)nc(Cl)c1NC1=NCCN1 [Moxonidine] | 101% and 86.7% | 84.3% | 87.2% | 95.5% | 89.9% | 94.8% | 97.5% | 89.6%
31 | CN1c2cc(O)c(N=NC(N)=O)cc2CC1S(=O)(=O)O (centres undefined) [Carbazochrome sodium sulfonate] | 99.4% and 97% | 95.2% | 92.7% | 98.7% | 97% | 99.3% | 99.1% | 106%
32 | c1ccc2occc2c1 [2,3-Benzofuran] | 105% and 91% | 99.1% | 93.7% | 107% | 98.4% | 105% | 90.6% | 98.6%
33 | CCCN[C@H]1CCc2nc(N)sc2C1 [Pramipexole dihydrochloride monohydrate] | 102% and 83.9% | 83% | 78.1% | 85.2% | 66.5% | 74.9% | 88.2% | 78.2%
34 | O=C(O)c1cc(C(=O)O)c(C(=O)N(Cc2cccc(Oc3ccccc3)c2)[C@H]2CCCc3ccccc32)cc1C(=O)O | 119% and 108% | 113% | 102% | 103% | 105% | 101% | 106% | 105%
35 | O=c1ncccn1[C@@H]1O[C@H](CO)[C@@H](O)[C@H]1O [Zebularine] | 90.9% and 85.1% | 82.2% | 87.7% | 91.4% | 89.7% | 89.7% | 96.6% | 86.6%
36 | CCCCCC(=O)O[C@]1(C(C)=O)CC[C@H]2[C@@H]3CCC4=CC(=O)CC[C@]4(C)[C@H]3CC[C@@]21C [Hydroxyprogesterone caproate] | 40.1% and 34.4% | 39.2% | 29.2% | 24.9% | 38.5% | 21% | 28.8% | 23.7%
37 | CN1CCN(c2ccc3nc(-c4c(N)c5c(F)cccc5[nH]c4=O)[nH]c3c2)CC1 [Dovitinib (TKI-258, CHIR-258)] | 59.5% and 69.8% | 57.1% | 22.1% | 32.9% | 2.27% | 0.38% | 3.02% | 6.09%
38 | COc1cc2ncnc(Nc3ccc(F)c(Cl)c3)c2cc1O | 92.5% and 95.6% | 102% | 102% | 101% | 81.9% | 101% | 90.2% | 94%
